Data taken from PubChem BioAssay (Tox21).
Records with an inconclusive call do not appear. A call without a number means that no potency is given here. Active and inactive are the calls of the source. The call rests on the fitted dose curve; in most records, active means well fitted activation curve with a large enough effect in the repeat runs; inconclusive means weak or mixed curves; inactive means no such curve, though single readings can be large or run the other way.

Test: qHTS assay to identify small molecule agonists of the estrogen related receptor (ERR) signaling pathway (AID 1224820)
Settings: ERR reporter cell line, luciferase agonist mode; series mostly up to 46.1 µM
Excerpt: National Center for Advancing Translational Sciences [NCATS]
NIH Chemical Genomics Center [NCGC]
U.S. Environmental Protection Agency [EPA]
National Institutes of Environmental Health Sciences [NIEHS]
National Toxicology Program [NTP]
Estrogen related receptors (ERRs), the first orphan nuclear receptors discovered, play an important role in the control of cellular energy metabolism. ERRs are required for high-energy production in response to the environmental challenges. ERR-alpha was also identified as an adverse marker for breast cancer progression; ERR-alpha-positive tumors have a poor prognosis. To screen and to identify environmental compounds that perturb the ERR signaling pathways could provide valuable information for potential therapeutic or preventive measures in the treatment of metabolic disease. For identifying ERR agonists, ERR cell line (provided by NTP) has been used to screen LOPAC library.
The ERR cells were dispensed at 2,000 cells/5 ul/well in 1536-well white plates using a Multidrop dispenser. After the assay plates were incubated at a 37 C/5% CO2 incubator for 6 hours, 23 nL of compounds dissolved in DMSO, positive and negative controls or DMSO only was transferred to the assay plate by a pin tool. The plates were incubated at 37 C for 18 hours. 4 ul/well of One-Glo reagent was added into the assay plates using a Flying Reagent Dispenser. After 30 min incubation at room temperature, the luminescence intensity in the plates was measured using a ViewLux plate reader.
Potency means the concentration at half of the fitted maximal effect.

Row | SMILES | Potency
1 | CC(N)Cc1c[nH]c2ccc(O)cc12 (stereo not given) | inactive
2 | CCCN1CCC[C@@H](c2cccc(O)c2)C1 | inactive
3 | CCCN(CCC)C1Cc2cc(OC)c(OC)cc2C1 | inactive
4 | CCCN(CCC)[C@@H]1CCc2ccc(O)cc2C1 | inactive
5 | CCN1C[C@@]2(COC)C3[C@@H](OC)C4[C@H]1C3([C@@H]1C[C@@]3(O)[C@H](OC(=O)c5ccccc5)[C@@H]1[C@]4(OC(C)=O)[C@@H](O)[C@@H]3OC)[C@H](OC)C[C@H]2O | inactive
6 | O=C(N[C@H]1CN2CCC1CC2)c1ccc(Cl)cc1 | inactive
7 | O=C1/C(=C/c2ccccc2)C[C@@]2(O)[C@H]3Cc4ccc(O)c5c4[C@@]2(CCN3CC2CC2)[C@H]1O5 | inactive
8 | C[N+]1(C)C2CCC1CC(OC(=O)c1c[nH]c3ccccc13)C2 (stereo not given) | inactive
9 | CCCN(CCC)C1CCc2cccc(O)c2C1 (stereo not given) | inactive
10 | NC(Cc1cc(O)c(O)cc1O)C(=O)O (stereo not given) | inactive
11 | N#C/C(=C/c1ccc(O)c(O)c1)C(N)=S | inactive
12 | NCCc1c[nH]c2ccc(O)cc12 | inactive
13 | O=C(O)[C@@H]1CCN1 | inactive
14 | NC(=O)CN1CC(O)CC1=O (stereo not given) | inactive
15 | COc1ccc(C(c2ccc(OC)cc2)C(Cl)(Cl)Cl)cc1 | inactive
16 | NC(=NCCC[C@H](N)C(=O)O)N[N+](=O)[O-] | inactive
17 | CC(=O)NBr | inactive
18 | N[C@@]1(C(=O)O)CC[C@@H](C(=O)O)C1 | inactive
19 | Cn1cnc(CCN)c1 | inactive
20 | CCCN(CCC)CCc1ccc(O)c(O)c1 | inactive

Row | SMILES | Potency
21 | NCCc1c[nH]c2ccccc12 | inactive
22 | NC(N)=NOCC[C@H](N)C(=O)O | inactive
23 | C/C=C(/C)C(=O)O[C@H]1C(C)=C2[C@H]([C@@H]1OC(=O)CCCCCCC)[C@@](C)(OC(C)=O)C[C@H](OC(=O)CCC)[C@@]1(O)[C@H]2OC(=O)[C@@]1(C)O | inactive
24 | CC(C)[C@H]1CN[C@H](C(=O)O)[C@H]1CC(=O)O | inactive
25 | CCN(CC)c1ncnc2c1ncn2[C@@H]1O[C@H](COP(=O)(O)OP(=O)(O)C(Br)(Br)P(=O)(O)O)[C@@H](O)[C@H]1O | inactive
26 | Nc1cc2c(ncn2CCOCP(=O)(O)O)c(=O)[nH]1 | inactive
27 | Nc1ncnc2c1ncn2[C@@H]1O[C@H](COP(=O)(O)CP(=O)(O)OP(=O)(O)O)C(O)[C@H]1O (stereo not given in full) | inactive
28 | C[C@H]1C2Cc3ccc(O)cc3[C@@]1(C)CCN2CC1CC1 | inactive
29 | CCCn1c(=O)c2[nH]c(C3CCCC3)nc2n(CCCOC(=O)c2ccc(S(=O)(=O)F)cc2)c1=O | inactive
30 | CCCN(CCC)[C@H]1CCc2c(F)ccc(O)c2C1 | inactive
31 | NC(CCCCCP(=O)(O)O)C(=O)O (stereo not given) | inactive
32 | C#CCN[C@H](C)Cc1ccccc1 | inactive
33 | C[N+](C)(C)CCOC(=O)CBr | inactive
34 | CC(=O)c1c(O)c(C)c(O)c(Cc2c(O)c3c(c(C(=O)/C=C/c4ccccc4)c2O)OC(C)(C)C=C3)c1O | inactive
35 | C[C@]12N[C@H](Cc3ccccc31)c1ccccc12 | inactive
36 | CCNC(=O)[C@H]1O[C@@H](n2cnc3c(N)ncnc32)[C@H](O)C1O (stereo not given in full) | inactive
37 | COc1ccc2c(c[n+](C)c3c4cc5c(cc4ccc23)OCO5)c1OC | inactive
38 | NC(N)=Nc1ccc2[nH]c3c(c2c1)C[C@@]1(O)[C@H]2Cc4ccc(O)c5c4[C@@]1(CCN2CC1CC1)[C@H]3O5 | inactive
39 | CCCCCCCCCCCCCC(=O)O[C@@H]1[C@@H](C)[C@@]2(O)[C@@H](C=C(CO)C[C@@]3(O)C(=O)C(C)=C[C@@H]23)C2C(C)(C)[C@@]21OC(C)=O (stereo not given in full) | 8.72 nM (active)
40 | CC(N)Cc1c[nH]c2ccc(OCc3cccs3)cc12 (stereo not given) | inactive
